JMJD2A Tudor inh = inhibitors of human JMJD2A Tudor domain; O75164; AlphaScreen JMJD2A-Tudor / H3K4me3 peptide binding; Potency, µM (top dose mostly 114 µM), for the others: top-dose activity change, negative = inhibition, usual class: inhibitors; hit rate 4.4% among 390,000; further: on the % scale 0 is the no-effect control and ±100 the full control effect; nearly all actives have a fitted effect of over 50% in size
BAZ2B inh = blocks human BAZ2B. AlphaScreen BAZ2B-H3K14Ac peptide displacement. Potency, µM (series often up to 114 µM), inactives show at the highest dose activity change, negative = inhibition, actives largely listed as inhibitors. hit rate 4.4% among 360,000. AID 504333; further: on the % scale 0 is the no-effect control and ±100 the full control effect; nearly all actives have a fitted effect of over 60% in size
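BAZ2B 50 nM plus b-H3(5-23)K14Ac 50 nM, PBS pH 7.4/0.01% Tween-20, 30 min RT; compound added (max 110 uM), 30 min RT; streptavidin donor/Ni-chelate acceptor beads 10 ug/mL final, 20 min dark; AlphaScreen read.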
L3MBTL1 inh = L3MBTL1 (human) inhibition; hit rate 0.66% among 230,000; AID 485360; Potency, µM (highest dose often 57.1 µM), inactives show at the top dose activity, negative = inhibition, hits mostly inhibitors; AlphaScreen L3MBTL1–H3K9me1 peptide binding; Q9Y468; further: on the % scale 0 is the no-effect control and ±100 the full control effect; nearly all actives have a fitted effect of over 60% in size
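L3MBTL1 50 nM + b-AHA-H3(1-15)K9me1 75 nM, 30 min RT; compound added, 30 min RT; streptavidin donor/Ni-chelate acceptor beads 10 ug/mL each final, 30 min RT dark; AlphaScreen read.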
G9a block = inhibitors of human histone lysine methyltransferase G9a; G9a H3K9 monomethylation, AlphaScreen, 2 h; Q96KQ7; hit rate 8.8% among 350,000; AID 504332; Potency, µM (series often up to 102 µM), inactives show at the highest dose activity, negative = inhibition, hits mostly inhibitors; further: on the % scale 0 is the no-effect control and ±100 the full control effect; nearly all actives have a fitted effect of over 75% in size
Target sequence (Q96KQ7 913-1193 limits assumed): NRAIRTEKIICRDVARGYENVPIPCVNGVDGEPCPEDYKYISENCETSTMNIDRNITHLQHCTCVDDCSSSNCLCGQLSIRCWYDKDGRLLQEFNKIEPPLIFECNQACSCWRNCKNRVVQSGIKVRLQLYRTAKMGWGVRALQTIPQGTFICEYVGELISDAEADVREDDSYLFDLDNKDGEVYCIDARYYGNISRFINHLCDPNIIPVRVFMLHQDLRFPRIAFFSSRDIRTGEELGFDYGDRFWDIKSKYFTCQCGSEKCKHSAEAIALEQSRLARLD
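G9a (20 nM) preincubated 15 min RT with compounds, then 500 nM biotinylated H3K9 peptide and 20 uM SAM added; 2 h RT reaction. Monomethyl-H3K9 product detected by AlphaScreen with anti-H3K9me1 antibody, streptavidin donor and anti-rabbit IgG acceptor beads.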
Sfp inh = Sfp phosphopantetheinyl transferase inhibition | Potency, µM, for the others: largest response in the series, negative = inhibition, hits mostly inhibitors | Biochemical Sfp PPTase activity, qHTS | AID 1490 | Q9F4F7 | hit rate 3.5% among 310,000;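 further: the enzyme is Sfp with the accession as filed and its product quenches rhodamine fluorescence; 0% = enzyme reaction without inhibitor and -100% = no enzyme wells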
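Fluorescence-quenching assay with 15 nM Sfp, 5 uM rhodamine-CoA and 12.5 uM BHQ-2-labelled ybbR peptide in pH 7.6 Hepes/MgCl2 buffer. Enzyme was pre-incubated with compound for 15 min at room temperature. Rate was taken from the 30-min fluorescence change (525/598 nm).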
HP1b binding inh = blocks HP1-beta chromodomain binding to methylated histone tails. P83916. AlphaScreen HP1-beta / biotin-H3K9me3 peptide binding. hit rate 0.56% among 390,000. Potency, µM (titrated, usually from 114 µM), inactives show at the top dose activity change, negative = inhibition, most hits filed as inhibitors; further: nearly all actives have a fitted effect of over 70% in size
Target sequence (P83916 whole entry, looked up): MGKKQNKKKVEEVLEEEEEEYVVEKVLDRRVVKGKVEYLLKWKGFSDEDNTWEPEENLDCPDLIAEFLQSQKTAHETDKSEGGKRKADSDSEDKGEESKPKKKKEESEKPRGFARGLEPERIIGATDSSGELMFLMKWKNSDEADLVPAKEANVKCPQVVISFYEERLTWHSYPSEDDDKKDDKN
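Compound inhibition of the preformed complex between 50 nM HP1-beta and 50 nM biotinylated H3K9me3 peptide was read by AlphaScreen. Buffer was PBS pH 7.4 with 0.01% Tween-20. Incubations ran 30 min at room temperature, with 10 ug/mL donor/acceptor beads.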
Starred values were filed as active, the others as inactive; ? = inconclusive; / = not tested or not shown; [ ] = another dose, or the depositor's remark. The list is not random: actives were taken first. Their share in the collection is about 12%. The call rests on the fitted dose curve; in most records, active means well fitted curve in the direction sought with a large enough effect; inconclusive means small, poorly fitted or top-dose-only effect, or another doubt; inactive means no such curve, though single readings can be large; an effect the other way counts as inactive or inconclusive. Potency means the concentration at half of the fitted maximal effect.

SMILES | JMJD2A Tudor inh | BAZ2B inh | L3MBTL1 inh | G9a block | Sfp inh | HP1b binding inh
Cc1c(Cc2ccccc2)sc(NC(=O)/C=C/c2cccc3ccccc23)c1C(N)=O | 40µM* | -11% | 8% | 20µM* | -16% | -3%
Cc1ccc(CNC(=O)c2cn(C)c3ccc(S(=O)(=O)N4CCC(C)CC4)cc3c2=O)cc1 | -18% | / | / | ? | / | 6%
CCOC(=O)N1CCN(Cc2nc3ccc([N+](=O)[O-])cc3c(=O)n2-c2ccc(OC)cc2OC)CC1 | -29% | -20% | / | ? | -8% | ?
Cn1c(=O)c2c(SCc3cccnc3)nc(CC(C)(C)C)nc2n(C)c1=O | -11% | 0% | -1% | 1% | 56µM* | 62%
COC(=O)CSc1nc(N)c2c3c(sc2n1)CCCC3 | 5% | 6% | 1% | ? | -15% | 41%
O=C(COc1ccc([N+](=O)[O-])cc1)N/N=C/c1ccccn1 | -8% | -3%[57.1 µM] | 1% | 14% | 79µM* | 38%
Cn1c(=S)c2[nH]c(SCC3CCCO3)nc2n(C)c1=O (stereo not drawn) | 4.5µM* | / | / | / | / | ?
COc1ccccc1CNC(=O)C(C)n1c(=O)cc(C(F)(F)F)c2c(C)nn(C)c21 (stereo not drawn) | -18% | -11% | / | 1%[59 µM] | / | 26%
Cc1[nH]n(-c2ccccc2)c(=O)c1C(c1cc(Cl)ccc1O)c1c(C)[nH]n(-c2ccccc2)c1=O | 45µM* | ? | / | ? | / | ?
CCOC(=O)c1ccc(Nc2sc(C(=O)c3cccc([N+](=O)[O-])c3)c(N)c2C#N)cc1 | -6% | 0% | -4% | 3% | -5% | 16%
CCc1ccc(CNC(=O)C2COc3ccccc3C2)cc1 (stereo not drawn) | -15% | 1% | / | 4%[59 µM] | / | 26%[57 µM]
Brc1cc2ccccc2[n+](Cc2ccccc2)c1 | -15% | -1% | 0% | -9%[2.33 µM] | / | 37%
Cc1cccc(OCCNC(=O)c2ncn[nH]2)c1 | -15% | 9% | -13% | 15%[59 µM] | -5% | 37%
Cc1ccc2[nH]c3c(=O)n(N)c(=O)[nH]c3c2c1 | 2% | -1% | 0% | 2% | 15% | 26%
C=CCOc1ccc(CNn2c(C)n[nH]c2=S)cc1OC | 20µM* | 0% | -12% | / | -6% | 49%
Cc1ccc(/C=N/N2CCN(c3ccncc3S(=O)(=O)N3CCCCC3)CC2)cc1 | ? | -4% | -5% | 19%[2.33 µM] | -27% | 19%
COCCCNC(=O)c1ccc(C2SCC(=O)N2Cc2ccco2)cc1 (stereo not drawn) | 9% | -26% | 1% | -5%[12.7 µM] | ? | 24%
O=C(NCCCn1ccnc1)c1ccc(Cl)cc1 | -7% | -20% | -2% | 6% | 11% | 25%
CC(=O)Nc1ccc(NCC(=O)c2ccccc2)cc1 | -3% | 3% | / | ? | -1% | 54%
CC1=CC(c2ccccc2)n2nc(NC(=O)CCCC(=O)O)nc2N1 (stereo not drawn) | ? | 50µM* | / | 5% | 3% | 7%
CCCCCOc1ccc(C(=O)CCN2CCOCC2)cc1 | -1% | 2% | -2% | 45µM* | -6% | 45%
O=[N+]([O-])c1c(Nc2ccc(O)cc2)cc(Cl)c2nonc12 | ? | ? | / | 32µM* | 50µM* | -16%
Cc1ccc(CNC(=O)c2ccc(N3CCC4(CC3)CC(c3ccccc3)=NO4)c(NC(=O)c3c(Cl)cccc3Cl)c2)cc1 | -13% | -25% | -4% | -2%[2.33 µM] | / | 43%
O=c1ccc(-c2n[nH]c(=S)n2-c2ccc(F)c(Cl)c2)n[nH]1 | 35µM* | ? | 1% | 3.2µM* | -9% | 16%
CCOC(=O)CSc1nc(C)cc(C)n1 | -12% | 10% | / | ? | -3% | 30%
SMILES | JMJD2A Tudor inh | BAZ2B inh | L3MBTL1 inh | G9a block | Sfp inh | HP1b binding inh
O=C(Oc1cccc(C(=S)N2CCOCC2)c1)c1ccc([N+](=O)[O-])cc1[N+](=O)[O-] | -35% | ? | / | 25µM* | ? | ?
CN1CCN(C(=O)c2cn(C)c3ccc(S(=O)(=O)N(C)C4CCCCC4)cc3c2=O)CC1 | -27% | -28% | / | 56µM* | 14% | 20%
O=C1C(=O)N(CCN2CCOCC2)C(c2ccc(Cl)cc2)/C1=C(/O)c1ccc(S(=O)(=O)N2CCOCC2)cc1 (stereo not drawn) | -4% | 24% | / | 56µM* | -9% | 54%
COc1ccc2[nH]c(=O)c(CNC3CCCCC3)cc2c1 | -17% | -3% | 6% | ? | 7% | 31%
O=S(=O)(Nc1ccc(O)c(NS(=O)(=O)c2ccccc2)c1)c1ccccc1 | 63µM* | ? | / | 0.32µM* | 40µM* | -30%
Oc1ccc(N=Nc2ccccc2)cc1 | ? | ? | / | 50µM* | 9% | -10%
Cn1cnc([N+](=O)[O-])c1Sc1ncccc1N | 4% | 9% | / | 3.5µM* | ? | 65%
O=C(O)CCc1ccc(-c2ccccc2)n1CC(=O)Nc1ccccc1C(F)(F)F | -9% | -22% | / | -30%[59 µM] | / | 35%
O=C(Nc1ccccc1N1CCCC1)c1ccco1 | -36% | -27% | -4% | 50µM* | 5% | 7%
Oc1cc(O)cc(/C=C/c2ccc(O)c(O)c2)c1 | 45µM* | ? | ? | 0.67µM* | 40µM* | 16µM*
COc1cccc(C(=O)Oc2c(CN3CCOCC3)cc(Cl)c3cccnc23)c1 | 50µM* | 45µM* | / | -33% | -16% | 33%
COc1ccc(C(=O)NCC(=O)OCC(=O)c2c(C)[nH]c3ccccc23)cc1OC | -30% | / | 0% | / | / | 26%
CCOc1cc(NCc2ccccc2)c2ncn(C(C)C)c2c1 | 50µM* | / | ? | / | / | ?
CC[C@@]1(C(=O)OC)N[C@H](CN(C)C(=O)Nc2ccc(OC)cc2)[C@@H]2C(=O)N(C)C(=O)[C@@H]21 | -19% | / | 7% | / | / | 13%
CCOc1ccc(Nc2nc(N)c(C(=O)c3ccccc3Cl)s2)cc1 | 45µM* | ? | / | -33%[59 µM] | / | ?
COc1ccc(/C=c2\sc3nc(-c4ccccc4)c(-c4ccccc4)n3c2=O)cc1OC | -34%[11.4 µM] | ? | -14% | 35µM* | 18µM* | 13%
O=C1NC(=S)/C(=C\c2ccc(-c3ccccc3Cl)o2)S1 | 45µM* | 18µM* | ? | 10µM* | 50µM* | ?
Cc1ccc(OCC(=O)Nc2c(C)ccc3nsnc23)cc1 | -9% | -13% | / | / | 6% | 16%[57 µM]
COc1ccc(Cc2nnc(SCC(=O)N(C)c3ccccc3)o2)cc1 | -13% | -6% | / | 18% | 10% | 26%
O=C(Nc1ccc(F)cc1)C1COc2ccccc2O1 (stereo not drawn) | -5% | 3% | / | 40µM* | 4% | 40%

Assay outcomes as filed in PubChem.
